Cardio protect: cardioprotection against H2O2-induced cell death, primary screen, uHTS, H9c2 cells, ATPLite luminescence. H9c2 cardiomyocytes, H2O2 injury protection, 2 h. AID 588492, 2011. 0.63% of 360,000 active. protection from H2O2 cell death, % at 20 µM;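 active = compounds giving at least 50% protection of heart cells from peroxide-induced death in the single-dose screen, raw or plate-pattern-corrected value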;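 note: 0% = DMSO wells with peroxide and 100% = DMSO wells without peroxide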
PLC-beta3 inh: human PLC-beta3 inhibitors, primary screen, biochemical, fluorescence; 0.18% of 370,000 active; Purified PLC-beta3, fluorogenic substrate; 1-phosphatidylinositol 4,5-bisphosphate phosphodiesterase beta-3 (Homo sapiens), Q01970; inhibition, % at 12.2 µM; in the data active = inhibition above about 11%;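 note: 0% = median of compound wells on plate and 100% = full blocker control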
FAS-TE inh: FAS thioesterase domain inhibitors, primary screen, biochemical, fluorescence intensity, uHTS. Fatty acid synthase (Homo sapiens), P49327. inhibition, % at 15 µM. recombinant FAS-TE, OMFH fluorogenic substrate, fluorescence endpoint. 0.67% of 360,000 active;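 active = compounds whose normalised, plate-corrected inhibition of enzyme fluorescence in the single-dose primary screen is 50% or more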;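 note: 0% = DMSO with enzyme and 100% = substrate without enzyme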
PLCg1 inh: PLC-gamma1 enzyme inhibitors, primary screen, biochemical, fluorescence, purified enzyme; inhibition, % at 12.2 µM; 0.84% of 370,000 active; fluorogenic substrate; in the data active = inhibition above about 9.5%
Numbers without * were called inactive. In the library only some 2.2% were active in any assay of this set; here they are far more common.

Screening Cc1[nH]c2ccccc2c1/C=N/Nc1nc(Nc2ccccc2)nc(N2CCOCC2)n1 returned Cardio protect 60*, PLC-beta3 inh -2, FAS-TE inh 16 and PLCg1 inh -2.
`O=C(N/N=C/c1ccccc1)NC1CCCCC1` gave Cardio protect -4, PLC-beta3 inh 2, FAS-TE inh 8 and PLCg1 inh 5.
C[C@H]1[C@@H](N(C)C)CC[C@@]23CCCN2C(=O)CCC[C@@H]13 was read as PLC-beta3 inh 0 and PLCg1 inh 2.
`Cc1ccc(NC(=O)c2cc(-c3cccs3)nc3ccccc23)nc1` gave Cardio protect 64*, PLC-beta3 inh -341, FAS-TE inh 22 and PLCg1 inh -233.
For O=C(NCc1ccc(F)cc1)Nc1nnc([C@H]2C[C@H](O)[C@@H](CO)O2)s1 the results were Cardio protect 2, PLC-beta3 inh 1, FAS-TE inh -6 and PLCg1 inh -2.
COc1ccc(-c2cn3cccnc3n2)cc1NC(=O)c1ccc(Br)o1 was read as Cardio protect 58*, PLC-beta3 inh inactive, FAS-TE inh -15 and PLCg1 inh -477.
Screening CCOC(=O)c1c(C)n(C)c2cc(Br)c(OC)cc12 returned Cardio protect -7, PLC-beta3 inh -1, FAS-TE inh 7 and PLCg1 inh 4.
`O=C(N/N=C/c1cn(-c2ccccc2)nc1-c1ccc(F)cc1)c1ccc2c(c1)OCO2` gave Cardio protect 29, PLC-beta3 inh 3, FAS-TE inh 28 and PLCg1 inh 1.
`COc1cc(/C=C(\C#N)c2nc3ccc(C)cc3[nH]2)cc([N+](=O)[O-])c1O` gave Cardio protect 3, PLC-beta3 inh -159, FAS-TE inh 6 and PLCg1 inh -122.
For Cn1c(=O)[nH]c(=O)c2c1nc(Br)n2CC(O)COc1ccc(Cl)cc1 (stereo unspecified) the results were Cardio protect 92*, PLC-beta3 inh -1, FAS-TE inh -1 and PLCg1 inh 2.
`NC(=O)c1nsc(C(=O)N(Cc2ccco2)C(C(=O)NCc2ccc(F)cc2)c2ccc(O)cc2)c1N` (stereo unspecified) gave Cardio protect 54*, PLC-beta3 inh -70, FAS-TE inh 6 and PLCg1 inh -60.
`O=c1cc(COc2ncnc3c(Cl)cc(Cl)cc23)nc2sccn12` gave Cardio protect 55*, PLC-beta3 inh -7, FAS-TE inh 2 and PLCg1 inh 0.
For CC(=O)c1sc(NC(=O)c2cc3c(C)nn(-c4ccccc4)c3s2)nc1C the results were Cardio protect -6, PLC-beta3 inh 5, FAS-TE inh -7 and PLCg1 inh 2.
`CSc1ccc(CN(C)C(=O)CN2C(=O)NC3(CCCC3)C2=O)cc1` gave Cardio protect 0, PLC-beta3 inh -9, FAS-TE inh -4 and PLCg1 inh 2.
`O=C1[C@H]2[C@@H](c3ccccc3)N[C@]3(CCCN(Cc4ccc(C(F)(F)F)cc4)C3=O)[C@H]2C(=O)N1Cc1ccccc1` gave Cardio protect 25, PLC-beta3 inh 5, FAS-TE inh 28 and PLCg1 inh -3.
CC(C)C[C@H]1COc2cc(N3CCC[C@@H]3CO)ccc2S(=O)(=O)N1 was read as PLC-beta3 inh 2, FAS-TE inh -16 and PLCg1 inh 4.
Cc1ccc(C)c(N2CCN(S(=O)(=O)c3ccc4c(c3)NC(=O)CS4)CC2)c1 was read as Cardio protect -7, PLC-beta3 inh -9, FAS-TE inh 19 and PLCg1 inh -3.
For CC(C)OC(=O)Cn1nnc(-c2ccccc2)n1 the results were Cardio protect 3, PLC-beta3 inh 2, FAS-TE inh -6 and PLCg1 inh -1.
O=C(N/C(=C\c1ccc(Cl)cc1)C(=O)N1CCOCC1)c1ccc([N+](=O)[O-])cc1 was read as Cardio protect 0, PLC-beta3 inh -4, FAS-TE inh 89* and PLCg1 inh 15*.
COCCn1cnc2c(c1=O)c1nc3ccccc3nc1n2/N=C/c1cccc(OC)c1 was read as Cardio protect 52*, PLC-beta3 inh -14, FAS-TE inh 11 and PLCg1 inh -7.
CS/C(=N\S(=O)(=O)c1ccccc1)c1ccccc1 was read as Cardio protect 56*, PLC-beta3 inh 1, FAS-TE inh -4 and PLCg1 inh -1.
`Cc1cc(C)c2nc(NNC(=O)c3cc(-c4cccs4)nc4ccccc34)sc2c1` gave Cardio protect 56*, PLC-beta3 inh -94, FAS-TE inh 10 and PLCg1 inh -72.
`Cc1ccc(C(=O)NNC(=O)c2ccccc2OCc2c(C)noc2C)cc1` gave Cardio protect -1, PLC-beta3 inh 2, FAS-TE inh 9 and PLCg1 inh -1.

Compound activity (PubChem)
